Measured values reported in PubChem BioAssay (NCI).
This is part of a sample that, as a whole, favours compounds with a hit. Of some 79,000 tested, about 15% had one in any assay. Cut-off read from the data, not from the text of the source: active = growth inhibition above about 70%; inactive = the rest.

Experiments:
[1] = NCI Yeast Anticancer Drug Screen. Data for the rad50 strain (AID 155);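 note: 0% = growth of vehicle-only cultures of the same strain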; conditions: S. cerevisiae rad50 strain growth inhibition; at 50.0 µM; hits give high values
Outline: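 Vehicle-treated cultures provide the reference for the growth inhibition reported for compound-exposed, repair-deficient yeast.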

[2] = NCI Yeast Anticancer Drug Screen. Data for the mec2-1 strain (AID 157); conditions: S. cerevisiae mec2-1 strain, at 50.0 µM, hits give high values
Outline: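 Cells of the genetically defined mec2-1 yeast strain are incubated with test compound. Inhibition of growth is calculated against vehicle-treated controls.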

[3] = NCI Yeast Anticancer Drug Screen. Data for the sgs1 mgt1 strain (AID 161);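 note: 0% = growth of cultures given vehicle only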; conditions: S. cerevisiae sgs1 mgt1 strain, at 50.0 µM, hits give high values
Outline: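 Mutant yeast exposed to compound; growth scored against vehicle-only wells.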

[4] = NCI Yeast Anticancer Drug Screen. Data for the cln2 rad14 strain (AID 165);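 note: 0% = growth equal to vehicle treated cultures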; conditions: S. cerevisiae cln2 rad14 strain, at 50.0 µM, hits give high values
Outline: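 The screen exposed genetically defined yeast (cln2 rad14) to test compounds and scored growth inhibition relative to vehicle-treated controls.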

[5] = NCI Yeast Anticancer Drug Screen. Data for the bub3 strain (AID 167); conditions: S. cerevisiae bub3 mutant strain, at 50.0 µM, hits give high values
Outline: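 Mutant yeast screening strain plus compound; vehicle-treated cultures serve as the 0% inhibition reference.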

[6] = NCI Yeast Anticancer Drug Screen. Data for the mlh1 rad18 strain (AID 175); conditions: S. cerevisiae mlh1 rad18 strain growth inhibition; at 50.0 µM; hits give high values
Outline: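 Compound-treated yeast growth, normalised to vehicle controls. Strain bears defined DNA repair mutations.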

Measured: growth inhibition

NCC(O)C(O)C(O)C(O)CO (stereo not drawn)
inactive: [1] 13.2% | [2] 6.8% | [3] 15.1% | [4] 23.2% | [5] 18.1% | [6] 0.95%

CC(O)C(F)(F)C(F)(F)C(F)(F)F (stereo not drawn)
inactive: [1] 7.8% | [2] -16.6% | [3] 19.9% | [4] -2.1% | [5] -2.7% | [6] 20.8%

CN1CCCN(C(c2ccccc2)c2ccc(Cl)cc2)CC1 (stereo not drawn)
inactive: [1] 3.9% | [2] -16.9% | [3] 1.95% | [4] 19.9% | [5] 27.6% | [6] 10.5%

Nc1ccn(C2OC(CO)C(O)C2F)c(=O)n1 (stereo not drawn)
inactive: [1] 12.4% | [2] 0.45% | [3] 11.9% | [4] 10.7% | [5] -0.1% | [6] -6.95%

O=Cc1ccc(O)c(O)c1
inactive: [1] 17.6% | [2] -6.5% | [3] 11.6% | [4] 7.75% | [5] 4.05% | [6] 18.9%

Cn1c(=O)[nH]c2ccccc2c1=O
inactive: [1] -1% | [2] 4.5% | [3] -2.1% | [4] 0.7% | [5] 6.85% | [6] 5.05%

COc1ccc(Br)c2c1C(=O)CC2
inactive: [1] 43.6% | [2] 23.4% | [3] 29.4% | [4] 28.4% | [5] 5.45% | [6] 32.9%

Cc1cc(Cc2ccccc2)c(O)c(Cc2ccccc2)c1
inactive: [1] 50.1% | [2] 3.3% | [3] 32% | [4] 38% | [5] 12.3% | [6] 42.7%

CCCCCC/C=C\CCCCCCCCCc1cc(O)cc(OC)c1O
inactive: [1] -8.55% | [2] 4.45% | [3] -5.65% | [4] -9.8% | [5] -33.2% | [6] 13.2%

Cc1c(Cl)cccc1N=C=S
inactive: [1] -9.85% | [2] -24% | [3] 15.4% | [4] 11.5% | [5] -0.95% | [6] 8.7%

CC1CN(CCO)CC(C)O1 (stereo not drawn)
inactive: [1] -14.1% | [2] -26.8% | [3] 4.05% | [4] 5% | [5] -1.15% | [6] -10.2%

CCOC(=O)C(COS(C)(=O)=O)(COS(C)(=O)=O)C(=O)OCC
inactive: [1] -24.4% | [2] -22.9% | [3] -21.4% | [4] -2.05% | [5] -2.35% | [6] -6.1%

c1ccc(-c2ccc3ccccc3c2)cc1
inactive: [1] 7.35% | [2] -6.65% | [3] -3.3% | [4] -2.65% | [5] -0.8% | [6] -14.2%

Cc1nc(O)cc(=O)[nH]1
inactive: [1] 17.7% | [2] -6.9% | [3] -14.2% | [4] -6.95% | [5] -15.3% | [6] 10.1%

NS(=O)(=O)c1cc(=O)[nH]c(=O)[nH]1
inactive: [1] -12.2% | [2] -10.8% | [3] -0.5% | [4] -4% | [5] -1.95% | [6] 3.4%

CC(=O)NNC(=S)/N=C\C(C(=O)c1ccccc1)=C(/O)c1ccccc1
inactive: [1] -41.4% | [2] -28.8% | [3] -14.4% | [4] 2% | [5] -15.4% | [6] -19.2%

CCCCN(C=S)CCCC
inactive: [1] 9.65% | [2] -2% | [3] -5.7% | [4] 13.7% | [5] -2.2% | [6] 10.7%

O=C(c1cccc(C(=O)c2ccc3c4c(cccc24)C(=O)N(c2ccccc2)C3=O)c1)c1ccc2c3c(cccc13)C(=O)N(c1ccccc1)C2=O
inactive: [1] -35.5% | [2] -36.8% | [3] -23.1% | [4] 12.1% | [5] -25.4% | [6] -20.8%

C=C(c1ccc(N(C)C)cc1)c1ccc(N(C)C)cc1
inactive: [1] -0.95% | [2] -2.55% | [3] -3.05% | [4] -40.4% | [5] 9.5% | [6] -5.3%

CC1(C)CCC(C)(C)NC(=S)N1
inactive: [1] 13.3% | [2] -8.35% | [3] 21.2% | [4] 1.9% | [5] 13.5% | [6] 11.1%

CC(c1ccccc1)N(C)C (stereo not drawn)
inactive: [1] 12.7% | [2] -1.8% | [3] 0.4% | [4] 7.6% | [5] 5.9% | [6] 1.6%

CCOC(=O)c1c[nH][nH]c1=O
inactive: [1] -9.05% | [2] -8.45% | [3] -3.55% | [4] -18.2% | [5] 7.85% | [6] 5.8%

C=CCc1cc(OC)c(OC)c(OC)c1
inactive: [1] 7.8% | [2] -4.2% | [3] -16.3% | [4] -6.6% | [5] -9.7% | [6] -4%

Cn1/c(=N\N=C\c2ccccc2OCCO)sc2ccccc21
inactive: [1] -2.7% | [2] 17.9% | [3] 18.8% | [4] 9.7% | [5] 26.4% | [6] 4.3%

CCCCOC(=O)c1ccc(NC(=O)CCl)cc1
inactive: [1] 28.6% | [2] 18.8% | [3] 43.1% | [4] 12.5% | [5] 13.8% | [6] 43.4%

NC(=S)N/N=C/c1ccc(OC(=O)COc2ccc(Cl)cc2)cn1
inactive: [1] 5.65% | [2] 7.85% | [3] 31.4% | [4] -1.25% | [5] 4.2% | [6] 9.5%

C=C1C(=O)C2CCC1C2 (stereo not drawn)
inactive: [1] 32.4% | [2] -24.6% | [3] 23.8% | [4] -3.2% | [5] 7.8% | [6] 8.25%

O=C(O)c1ccccc1Cc1ccc2c(c1)CCCC2
inactive: [1] 17.4% | [2] 12.2% | [3] -4.6% | [4] -28.9% | [5] 25.7% | [6] 47.3%

C=CC(C)C(C)(C)O (stereo not drawn)
inactive: [1] -3.2% | [2] -43.5% | [3] -1% | [4] 4.25% | [5] -13.5% | [6] -2.4%

O=[N+]([O-])c1ccc2[nH]c(=S)n(/C=C(/c3ccc(Cl)cc3Cl)S(=O)(=O)Cc3ccc(Cl)cc3Cl)c2c1
inactive: [1] -5.05% | [2] -13.8% | [3] 16.1% | [4] 23.9% | [5] -3% | [6] -13.1%

COc1ccc(/C=C\C(=O)/C=C/c2ccc(OC)cc2)cc1
inactive: [1] -11.9% | [2] 7.05% | [3] 1.5% | [4] -14.4% | [5] -3.35% | [6] 0%

COC1CC(OC(=O)c2ccc([N+](=O)[O-])cc2)C(COC(=O)c2ccc([N+](=O)[O-])cc2)O1 (stereo not drawn)
inactive: [1] 9.45% | [2] 20.8% | [3] 1.9% | [4] -1.1% | [5] -0.7% | [6] 36.1%

COc1cccc(N=CNc2cccc(OC)c2)c1
inactive: [1] -36.2% | [2] -34.7% | [3] -17.4% | [4] 8.55% | [5] -11.8% | [6] -27.9%
